Results filed as inconclusive are left out. Active and inactive are the calls of the source. Unless noted, calls follow the shape of the dose curve; as a rule, active = well fitted curve in either direction with a large enough effect (not every such curve was filed as active); inconclusive = small, poorly fitted or top-dose-only effect, or another doubt; inactive = flat fitted curve, though single readings scatter.
What was measured:
[1] = target: Lysosomal acid glucosylceramidase (Homo sapiens) (UniProt P04062); assay: Glucocerebrosidase-p2 (AID 348; in the data active = potency below about 10 µM; also: potency is read from the fitted curve at half-maximal effect); conditions: purified GBA, blue fluorogenic substrate, 40 min
Summary of the method: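 Normal human glucocerebrosidase (0.2 nM) with blue fluorogenic substrate (80 uM final) in citrate/phosphate pH 5.9 with 10mM sodium taurocholate, 0.01% tween-20; 40 min RT, NaOH/glycine stop; fluorescence Ex 365/Em 440; AC50 from a titration from 0.6 nM upwards.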

[2] = AP1 Signaling Pathway (AID 357); conditions: ME-180 AP-1-bla reporter, EGF-induced, beta-lactamase ratio, 5 h; at 7.69 µM (top of the series) unless noted;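 also: ME-180 reporter cells stimulated with EGF at its EC50 level; % is scaled to controls: 0 for no effect and ±100 for the full control effect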
Summary of the method: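 A ratiometric CCF4 readout (405 nm excitation; 460 and 530 nm emission) quantified AP-1-driven beta-lactamase in ME-180 cells after 5 h with compound and EC50 EGF; AC50 values were derived for activators and inhibitors.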

[3] = Stat Signaling Pathway (AID 446); conditions: ME-180 (cervical carcinoma) SIE beta-lactamase reporter, IL-6 stimulated, 5 h; at 7.69 µM (top of the series) unless noted;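 also: ME-180 cervical cancer cells given 40 pM IL-6 alongside compound; SIE-controlled beta-lactamase reporter measured as 460/530 nm FRET emission ratio; % is scaled to controls: 0 for no effect and ±100 for the full control effect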
Summary of the method: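 Overnight-plated ME-180 cells bearing a STAT Inducible Element beta-lactamase reporter; 5 h co-exposure to compound and 40 pM IL-6; values normalized to 300 pM IL-6 and 125 nM JAK inhibitor controls.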

[4] = target: Glucocorticoid receptor (Homo sapiens) (UniProt P04150); assay: GR-GFP Redistribution (AID 450;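 active = compounds whose dose series gives a full or clear partial fitted curve of increased nuclear translocation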; also: potency is read from the fitted curve at half-maximal effect); conditions: U2OS GR-GFP nuclear translocation, laser cytometry, 2 h
[5] = target: Glucocorticoid receptor (Homo sapiens) (UniProt P04150); assay: GR-EFC Redistribution (AID 451; calls by dose curve; also: potency is read from the fitted curve at half-maximal effect); conditions: CHO-K1 GR-EFC translocation, beta-gal luminescence, 2 h
Summary of the method: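 Translocation of GR-ED fusion to nuclear EA restores b-gal, read by luminescence after 1 h room-temperature detection. Engineered CHO-K1 biosensor cells, 1,000/well, exposed 2 h at 37 C to titrations up to 46 uM final.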

[6] = target: Mitogen-activated protein kinase 10 (Mus musculus) (UniProt Q61831); assay: JNK3 AlphaScreen Assay (AID 530); conditions: JNK3 lysate, c-Jun phosphorylation; series mostly up to 57.1 µM;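 also: kinase came from lysate of stimulated human HepG2 cells; signal reports phosphorylation of biotinylated GST-cJun 1-79 at Ser73 with 10 µM ATP; % is scaled to controls: 0 for no effect and ±100 for the full control effect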
Summary of the method: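 qHTS titrations with 15 min compound pre-incubation before adding ATP (10 uM final). Read-out: AlphaScreen of Ser73-phosphorylated biotin-GST-cJun using HepG2 lysate JNK3 activated by IL-1β and TNFα.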

[7] = target: 3',5'-cyclic-AMP phosphodiesterase 4B (Homo sapiens) (UniProt Q07343); assay: qHTS Assay for Inhibitors of PDE-IV (AID 607; active = well fitted activation curve with a large enough effect in the main read-out, with a control signal flat, not every such curve was filed as active; also: % of control where 0% means no effect); conditions: HEK293 ACTOne CNG channel cells, membrane potential fluorescence; series mostly up to 22.9 µM
Summary of the method: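 Live HEK293 cells with a modified cyclic nucleotide-gated (CNG) channel report intracellular cAMP via membrane-potential dye fluorescence (ex 535/em 590 nm). Endogenous PDE-IV was targeted. Compounds were tested at up to 22.9 uM final; RO 20-1724 100 uM served as control.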

[8] = target: Luciferin 4-monooxygenase (Photinus pyralis) (UniProt P08659); assay: Biochemical firefly luciferase enzyme assay for NPC (AID 624030; active = well fitted inhibition curve with a large enough effect;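 also: purified P. pyralis luciferase at 10 nM with luciferin and ATP substrate; 0% = DMSO and -100% = full luciferase inhibition by PTC124 control; nearly all actives have a fitted effect of over 70% in size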); conditions: purified P. pyralis luciferase, luminescence, 5 min; series mostly up to 58.6 µM
Summary of the method: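 Direct inhibition of firefly luciferase enzyme (10 nM final, 50 mM Tris Acetate) assessed by luminescence within 5 minutes. Percent activity scaled between DMSO and PTC124 positive control, with concentration-effect curves classified by fit quality and response.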

[9] = target: Cytochrome P450 1A2 (Homo sapiens) (UniProt P05177); assay: p450-cyp1a2 (AID 410; calls by dose curve;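 also: -100% = full effect of reference inhibitor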); conditions: recombinant CYP1A2, luciferin-ME demethylation, luminescence; series mostly up to 11.4 µM
Summary of the method: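 Luminescent demethylation readout: Luciferin-ME (100uM, equal to Km) turned over by 20nM CYP1A2 for 60 min at room temperature after NADPH regeneration addition, following 10 min compound preincubation. Normalization used 57 uM furafylline as full inhibition.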

[10] = NFAT Signaling Pathway (AID 444); conditions: Jurkat NFAT-bla M1, carbachol, beta-lactamase ratio, 5 h; at 7.69 µM (top of the series) unless noted;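 also: carbachol stimulus at about its EC50 of 1 µM final; % is scaled to controls: 0 for no effect and ±100 for the full control effect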
Summary of the method: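 Read-out: CCF4 FRET ratio (460 nm/530 nm) after 1 h RT dye loading, used for %activity and AC50 from titration series. Cells: Jurkat NFAT-β-lactamase/M1 line, treated with compound plus 1 uM carbachol for 5 h, 37 °C.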

[11] = target: Ubiquitin carboxyl-terminal hydrolase 1 (Homo sapiens) (UniProt O94782); assay: Inhibitors of USP1/UAF1: Pilot qHTS (AID 504865; active = well fitted inhibition curve with a large enough effect;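 also: rhodamine fluorescence freed from ubiquitin-rhodamine substrate followed over time; top concentration of the series differs between compounds; % is scaled to controls: 0 for no effect and ±100 for the full control effect; nearly all actives have a fitted effect of over 35% in size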); conditions: purified USP1/UAF1, Ub-rhodamine cleavage fluorescence; series mostly up to 114 µM
Summary of the method: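 1nM USP1/UAF1 + cpd, 15 min RT; start w/ Ub-Rho 150nM final; kinetic FL 480/540 nm, 6 reads q60 s. Buffer 50mM HEPES pH 7.8, 0.5mM EDTA, 1mM TCEP, 0.01% Tween-20, 0.1 mg/ml BSA.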

Glucocorticoid receptor (Homo sapiens), sequence (P04150 whole entry, looked up, the tested form may be a part): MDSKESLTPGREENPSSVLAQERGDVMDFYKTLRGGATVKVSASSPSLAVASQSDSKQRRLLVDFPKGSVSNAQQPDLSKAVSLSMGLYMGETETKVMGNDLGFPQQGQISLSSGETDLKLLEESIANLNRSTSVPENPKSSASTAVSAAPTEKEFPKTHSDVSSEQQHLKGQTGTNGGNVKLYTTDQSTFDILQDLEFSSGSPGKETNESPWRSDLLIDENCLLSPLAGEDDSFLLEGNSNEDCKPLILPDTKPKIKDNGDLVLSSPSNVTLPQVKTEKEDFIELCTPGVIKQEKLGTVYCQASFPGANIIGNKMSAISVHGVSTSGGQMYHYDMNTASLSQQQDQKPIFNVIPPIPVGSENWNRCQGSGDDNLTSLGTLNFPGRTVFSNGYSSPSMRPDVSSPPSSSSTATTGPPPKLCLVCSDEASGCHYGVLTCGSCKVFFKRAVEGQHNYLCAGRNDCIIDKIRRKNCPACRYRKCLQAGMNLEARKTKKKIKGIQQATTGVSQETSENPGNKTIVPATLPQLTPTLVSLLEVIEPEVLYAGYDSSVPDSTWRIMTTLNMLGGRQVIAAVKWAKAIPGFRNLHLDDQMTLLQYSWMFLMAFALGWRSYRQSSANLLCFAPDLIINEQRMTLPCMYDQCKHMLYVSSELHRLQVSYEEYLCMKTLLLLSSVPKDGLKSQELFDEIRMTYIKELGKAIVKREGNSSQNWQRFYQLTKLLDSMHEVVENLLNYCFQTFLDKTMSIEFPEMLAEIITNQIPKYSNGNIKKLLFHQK
Lysosomal acid glucosylceramidase (Homo sapiens), sequence (P04062 whole entry, looked up): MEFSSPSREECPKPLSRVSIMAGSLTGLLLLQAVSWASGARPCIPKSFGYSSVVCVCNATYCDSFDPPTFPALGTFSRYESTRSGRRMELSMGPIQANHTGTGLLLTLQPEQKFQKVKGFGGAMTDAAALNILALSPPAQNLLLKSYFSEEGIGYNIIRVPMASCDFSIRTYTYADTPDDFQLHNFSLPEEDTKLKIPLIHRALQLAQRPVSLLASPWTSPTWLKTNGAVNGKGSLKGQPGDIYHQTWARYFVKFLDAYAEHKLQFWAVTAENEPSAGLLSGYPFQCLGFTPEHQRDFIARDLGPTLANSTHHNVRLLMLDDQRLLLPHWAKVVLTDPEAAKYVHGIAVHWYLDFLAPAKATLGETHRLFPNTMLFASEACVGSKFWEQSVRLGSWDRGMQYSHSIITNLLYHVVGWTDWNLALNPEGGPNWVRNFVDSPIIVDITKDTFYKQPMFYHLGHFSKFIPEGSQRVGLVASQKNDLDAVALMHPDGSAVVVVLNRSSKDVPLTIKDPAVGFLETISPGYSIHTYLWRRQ
3',5'-cyclic-AMP phosphodiesterase 4B (Homo sapiens), sequence (Q07343 whole entry, looked up): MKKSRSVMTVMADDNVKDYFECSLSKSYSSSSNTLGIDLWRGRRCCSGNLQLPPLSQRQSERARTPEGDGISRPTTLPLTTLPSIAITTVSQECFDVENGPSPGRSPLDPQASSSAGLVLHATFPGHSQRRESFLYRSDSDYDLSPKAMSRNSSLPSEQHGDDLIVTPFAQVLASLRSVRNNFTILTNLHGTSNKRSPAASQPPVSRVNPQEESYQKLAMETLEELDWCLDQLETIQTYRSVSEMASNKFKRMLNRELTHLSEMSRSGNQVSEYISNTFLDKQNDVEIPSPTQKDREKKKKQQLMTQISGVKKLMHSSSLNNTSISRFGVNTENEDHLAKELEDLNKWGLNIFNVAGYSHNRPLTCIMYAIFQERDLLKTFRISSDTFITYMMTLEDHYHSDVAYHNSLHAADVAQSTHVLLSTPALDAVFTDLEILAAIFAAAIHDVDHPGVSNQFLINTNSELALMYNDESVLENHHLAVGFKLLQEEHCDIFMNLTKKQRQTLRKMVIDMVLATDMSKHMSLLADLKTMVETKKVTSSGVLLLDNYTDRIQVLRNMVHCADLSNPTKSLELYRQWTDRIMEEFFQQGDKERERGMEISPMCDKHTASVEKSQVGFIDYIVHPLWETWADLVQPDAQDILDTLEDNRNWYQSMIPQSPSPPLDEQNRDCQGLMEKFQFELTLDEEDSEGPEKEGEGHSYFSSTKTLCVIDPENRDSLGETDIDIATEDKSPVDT
Cytochrome P450 1A2 (Homo sapiens), sequence (P05177 whole entry, looked up): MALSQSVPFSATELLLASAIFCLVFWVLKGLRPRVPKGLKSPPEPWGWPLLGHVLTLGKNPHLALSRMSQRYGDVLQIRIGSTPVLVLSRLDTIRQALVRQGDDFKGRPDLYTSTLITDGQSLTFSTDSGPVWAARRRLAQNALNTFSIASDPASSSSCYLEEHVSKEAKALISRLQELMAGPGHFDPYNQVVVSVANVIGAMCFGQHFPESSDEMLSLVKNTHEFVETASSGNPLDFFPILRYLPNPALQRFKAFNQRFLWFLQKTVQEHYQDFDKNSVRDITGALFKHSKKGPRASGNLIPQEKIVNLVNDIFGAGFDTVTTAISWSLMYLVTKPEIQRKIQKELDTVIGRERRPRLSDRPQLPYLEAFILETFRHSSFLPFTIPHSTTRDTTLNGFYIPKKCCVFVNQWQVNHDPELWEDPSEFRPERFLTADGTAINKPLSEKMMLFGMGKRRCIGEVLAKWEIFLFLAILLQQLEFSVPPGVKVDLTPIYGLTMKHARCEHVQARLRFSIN
Ubiquitin carboxyl-terminal hydrolase 1 (Homo sapiens), sequence (O94782 whole entry, looked up): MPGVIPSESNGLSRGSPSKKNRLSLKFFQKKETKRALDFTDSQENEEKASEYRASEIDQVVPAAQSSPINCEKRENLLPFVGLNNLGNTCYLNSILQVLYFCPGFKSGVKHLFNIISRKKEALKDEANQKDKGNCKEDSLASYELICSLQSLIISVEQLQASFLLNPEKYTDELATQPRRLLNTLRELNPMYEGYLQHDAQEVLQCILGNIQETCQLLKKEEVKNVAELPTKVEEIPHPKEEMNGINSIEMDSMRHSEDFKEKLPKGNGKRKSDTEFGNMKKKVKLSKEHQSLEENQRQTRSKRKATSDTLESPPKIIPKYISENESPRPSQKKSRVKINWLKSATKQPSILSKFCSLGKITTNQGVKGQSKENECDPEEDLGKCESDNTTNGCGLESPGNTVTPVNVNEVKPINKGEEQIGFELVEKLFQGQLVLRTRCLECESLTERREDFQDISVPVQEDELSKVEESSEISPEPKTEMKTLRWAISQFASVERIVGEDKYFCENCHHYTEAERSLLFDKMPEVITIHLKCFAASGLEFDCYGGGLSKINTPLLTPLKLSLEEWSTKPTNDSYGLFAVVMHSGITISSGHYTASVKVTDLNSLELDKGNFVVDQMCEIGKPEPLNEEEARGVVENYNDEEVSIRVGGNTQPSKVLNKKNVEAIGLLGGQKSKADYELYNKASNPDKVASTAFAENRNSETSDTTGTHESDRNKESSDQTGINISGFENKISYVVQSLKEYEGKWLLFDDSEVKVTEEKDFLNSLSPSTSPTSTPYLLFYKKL
Luciferin 4-monooxygenase (Photinus pyralis), sequence (P08659 whole entry, looked up): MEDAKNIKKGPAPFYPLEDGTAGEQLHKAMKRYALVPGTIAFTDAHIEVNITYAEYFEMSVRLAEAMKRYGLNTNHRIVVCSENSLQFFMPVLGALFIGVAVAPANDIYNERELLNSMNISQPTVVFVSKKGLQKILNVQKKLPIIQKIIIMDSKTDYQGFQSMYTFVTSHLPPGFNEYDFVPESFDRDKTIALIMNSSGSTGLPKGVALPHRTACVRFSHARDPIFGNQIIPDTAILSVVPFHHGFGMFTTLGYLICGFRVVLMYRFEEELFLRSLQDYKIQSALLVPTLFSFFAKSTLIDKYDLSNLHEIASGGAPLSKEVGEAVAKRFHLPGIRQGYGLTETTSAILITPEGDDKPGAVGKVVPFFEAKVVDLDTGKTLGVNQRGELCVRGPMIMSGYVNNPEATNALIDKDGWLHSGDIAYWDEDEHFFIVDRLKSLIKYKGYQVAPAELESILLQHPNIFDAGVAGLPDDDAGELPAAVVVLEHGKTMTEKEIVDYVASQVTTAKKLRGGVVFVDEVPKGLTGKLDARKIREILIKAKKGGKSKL

NNc1nncn1N
inactive: Potency [1] > 11.4 µM | activity change, negative = inhibition [2] 17.5% | activity, negative = inhibition [3] 18.4% | Potency [4] > 46 µM | Potency [5] > 9.22 µM | activity change, negative = inhibition [6] 3.94% [at 11.4 µM] | outcome [7]

Cc1ccc(O)cc1 (tested in a mixture with another compound)
inactive: Potency [1] > 11.4 µM | activity change, negative = inhibition [2] 3.77% | activity, negative = inhibition [3] -4.46% | Potency [4] > 46 µM | Potency [5] > 9.22 µM | activity change, negative = inhibition [6] 1.19% [at 11.4 µM] | outcome [7] | outcome [8]

CC[C@@H]1CN2CCc3cc(OC)c(OC)cc3[C@H]2C[C@@H]1C[C@@H]1NCCc2cc(O)c(OC)cc21
active: activity change, negative = inhibition [2] -117% [at 17.2 µM] | activity change, negative = inhibition [10] -126% [at 17.2 µM] | activity, negative = inhibition [3] -100% [at 17.2 µM]
inactive: Potency [9] | Potency [4] > 20.6 µM | Potency [5] > 20.6 µM | Potency [6] | Potency [11]

Nc1ccccc1O.O.O=C(O)[C@H]1[O][Sb][O][C@H]1C(=O)O
inactive: Potency [1] > 11.4 µM | activity change, negative = inhibition [9] -23.1% [at 2.29 µM] | activity change, negative = inhibition [10] -17.5% | activity, negative = inhibition [3] 8.88% | Potency [4] > 46 µM | Potency [5] > 9.22 µM | activity change, negative = inhibition [6] -2.79% [at 11.4 µM] | outcome [7]

— PubChem BioAssay (NCATS)
